Results published in PubChem BioAssay AID485364 (National Center for Advancing Translational Sciences (NCATS), 2010).
The campaign covered roughly 360,000 compounds. About 11,000 (3.1%) were called active. Entries that show only a call come without a potency. Roughly 4% stayed inconclusive and do not appear here. Calls come from the whole dose curve; as a rule, active = well fitted inhibition curve with a large enough effect; inconclusive = small, poorly fitted or top-dose-only effect; inactive = no such curve, though single readings can be large or run the other way. Many of the other results were omitted from the sample, so actives are more common in it than they were.
Note: nearly all actives have a fitted effect of over 60% in size.
Potency is the fitted concentration of half-maximal effect.

The molecules below were run against Schistosoma mansoni thioredoxin glutathione reductase (TGR) (UniProt Q962Y6) (assay: qHTS Assay for the Inhibitors of Schistosoma Mansoni Peroxiredoxins). Details: purified TGR, DTNB reduction, TNB absorbance 405 nm; series mostly up to 114 µM.
How it was run: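 First, TGR (20 nM dispensed) and NADPH were mixed with compound. Second, a 15 min room-temperature incubation followed. Third, further NADPH and then DTNB were added to start the reaction. Finally, TNB absorbance was monitored kinetically.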
With COc1cc2c(cc1OC)CC1(CCCCC1)N=C2 the Potency was “inactive”.
Cc1ccc(-c2nc3ccccn3c2Nc2c(C)cccc2C)o1 was tested, and the Potency was “inactive”.
In the case of Oc1ccc2ccccc2c1C=Nc1ccccc1, the Potency is reported as 12.6 µM (active).
For CC(=O)N(CN1C(=O)C2CC=CCC2C1=O)c1cccc(Cl)c1 (configuration not stated), the Potency was “inactive”.
With Cc1ccc(C(=O)N2CC(=O)Nc3ccccc32)o1 the Potency was “inactive”.
In the case of Cc1ccc(Cl)cc1NC(=O)Cc1ccc(-n2c(C)nc3cccnc32)cc1, the Potency is reported as “inactive”.
In the case of CCS(=O)(=O)N1CCc2cc(C(=O)NCc3ccc(C)cc3)ccc21, the Potency is reported as “inactive”.
CCCNC(=O)NCc1ccc(N2CCCC2=O)cc1 was tested, and the Potency was “inactive”.
In the case of Cc1ccc(Cl)cc1N1CCN(S(=O)(=O)c2cc3[nH]c(=O)c(=O)[nH]c3cc2C)CC1, the Potency is reported as “inactive”.
In the case of CNCC(O)c1ccc(O)c(O)c1 (configuration not stated), the Potency is reported as 44.7 µM (active).
With CCOCCCn1c(SCC(=O)Nc2ccc(CC)cc2)nc2ccccc2c1=O the Potency was “inactive”.
COc1ccc(CCNC(=O)C(=O)NCC2CCCN2S(=O)(=O)c2cccs2)cc1OC (configuration not stated) was tested, and the Potency was “inactive”.
With COc1cc(C(=O)NCC(c2ccc(Cl)cc2)N2CCOCC2)cc(OC)c1OC (configuration not stated) the Potency was “inactive”.
COc1ccc(NC(=O)COCc2cc(-c3ccco3)on2)cc1 was tested, and the Potency was “inactive”.
Cc1ccc(C)c(N2CCN(C(c3ccccc3)c3nnc(-c4ccccc4)o3)CC2)c1 (configuration not stated) was tested, and the Potency was “inactive”.
CCOC(=O)c1ccccc1NC(=S)N1CCC(C(N)=O)CC1 was tested, and the Potency was “inactive”.
In the case of COc1ccc(OCCCC(=O)Oc2ccc(OC)cc2)cc1, the Potency is reported as “inactive”.
COc1ccc(C(=O)C[n+]2ccc(C)cc2)cc1 was tested, and the Potency was “inactive”.
Cc1cc(Cl)ccc1OCC(=O)N(Cc1ccc(N(C)C)cc1)C1CCS(=O)(=O)C1 (configuration not stated) was tested, and the Potency was “inactive”.
With COc1ccc(S(=O)(=O)n2nc(C)c(S(=O)(=O)N3CCCCCC3)c2C)cc1 the Potency was “inactive”.
With O=C1C(=O)N(CCCO)C(c2ccccc2)/C1=C(\O)c1ccc(Br)cc1 (configuration not stated) the Potency was “inactive”.
In the case of CC1CCN(C(=O)COC(=O)CCC(=O)c2cccs2)CC1, the Potency is reported as “inactive”.
Cc1cc(C(=O)Nc2cccc(C(F)(F)F)c2)c2c(C)nn(-c3cccc(F)c3)c2n1 was tested, and the Potency was “inactive”.
For CC(NC(=O)c1cc2c(=O)n3ccccc3nc2n(C(C)C)c1=N)c1ccccc1 (configuration not stated), the Potency was “inactive”.
In the case of CCOc1ccc(S(=O)(=O)N(CC(=O)NCCSCc2ccc(C)cc2)c2ccccc2)cc1, the Potency is reported as “inactive”.
COc1ccc(N(C)C(=O)CCS(=O)(=O)c2cccc3nsnc23)cc1 was tested, and the Potency was “inactive”.
O=C(Nc1cccc2cccnc12)c1cccc2c(Br)cccc12 was tested, and the Potency was “inactive”.
For O=C1NC(=O)N(c2ccccc2)C(=O)/C1=C/c1ccc([N+](=O)[O-])s1, the Potency was 5.62 µM (active).
CCOC(=O)C1CCN(c2ncnc3c2c(-c2ccccc2)cn3-c2cccc(C)c2)CC1 was tested, and the Potency was “inactive”.
For CNc1nnc(-c2ccco2)s1, the Potency was “inactive”.
With CCOC(=O)c1ccc(NC(=O)CCS(=O)(=O)c2ccc3c(c2)oc(=O)n3C)cc1 the Potency was “inactive”.
With COc1ccccc1C(=O)NCCC(=O)NN1C(=O)NC2(CCCCC2)C1=O the Potency was “inactive”.
In the case of Cc1c(NC(=O)Nc2cccc([N+](=O)[O-])c2)c(=O)n(-c2ccccc2)n1C, the Potency is reported as “inactive”.
For COC(=O)c1cnc(N2CCN(c3ccccc3OC)CC2)c2ccccc12, the Potency was “inactive”.
With O=C1CCCC(O)=C1N=Nc1ccc(S(=O)(=O)N2CCOCC2)cc1 the Potency was 44.7 µM (active).
Cc1ccc(-c2nc(CSCC(=O)NC3CCN(Cc4ccccc4)CC3)c(C)o2)cc1 was tested, and the Potency was “inactive”.
In the case of CC(C)(C)c1cc(CN2CCN(CCC#N)CC2)cc(C(C)(C)C)c1O, the Potency is reported as 2.24 µM (active).
CCOC(=O)c1ccc(NC(=O)C2CCN(S(=O)(=O)c3ccc4c(c3)CCCC(=O)N4)CC2)cc1 was tested, and the Potency was “inactive”.
Cc1cc(C)c(NC(=O)Cn2c(SCC(=O)NCc3ccccc3)nc3ccccc32)c(C)c1 was tested, and the Potency was “inactive”.
In the case of CCOc1cccc(CC(=O)N2CCc3c([nH]c4ccccc34)C2c2ccc(F)cc2)c1OCC (configuration not stated), the Potency is reported as “inactive”.
In the case of Cc1ccc(NC(=O)c2cc(-c3ccc(C)o3)nc3ccccc23)nc1, the Potency is reported as 11.2 µM (active).
With Brc1cccc(-c2nnn3c2nc(NC2CCCCC2)c2ccccc23)c1 the Potency was “inactive”.
In the case of O=C(CSc1ccc(-c2ccco2)nn1)NCc1ccc2c(c1)OCO2, the Potency is reported as 12.6 µM (active).
For COc1ccc(N2CCN(c3nc(-c4ccccc4F)nc4ccccc34)CC2)cc1, the Potency was “inactive”.
In the case of COC(=O)c1c(NC(=O)CCCOc2ccccc2)sc2c1CCC(C)C2 (configuration not stated), the Potency is reported as “inactive”.
For Oc1ccc(C2Nc3cccc4cccc(c34)N2)cc1, the Potency was 14.1 µM (active).
For COc1ccc(C2CC(c3cccs3)=NN2C(=O)CSc2nncs2)cc1OC (configuration not stated), the Potency was “inactive”.
